Measured values taken from PubChem BioAssay (NCATS).
Results filed as inconclusive are left out. The source made the active and inactive calls. Calls follow the shape of the full dose curve.

molecular target: Retinoic acid receptor RXR-alpha (Homo sapiens) (UniProt P19793); assay: qHTS assay for small molecule agonists of retinoid X receptor alpha signaling (AID 588544); details: HEK293T RXRa-UAS-bla, beta-lactamase reporter, 18 h; series mostly up to 76.7 µM
Excerpt: NIH Chemical Genomics Center [NCGC] U.S. Environmental Protection Agency [EPA] National Institutes of Environmental Health Sciences [NIEHS] National Toxicology Program [NTP] NCGC Assay Overview The Retinoid X receptor (RXR), a nuclear hormone receptor is expressed in liver, spleen, placenta, epidermis, central nervous system. These receptors are able to form homo and heterodimers with other nuclear receptors and due to this heterodimerizing ability, RXR functions as master regulators producing diverse physiological effects. Three subtypes of RXR exist; alpha, beta and gamma. Retinoid X receptor alpha (RXR-alpha) has potential roles in metabolic signaling pathways, skin alopecia, dermal cysts, cardiac development, insulin sensitization etc. Therefore screening environmental chemicals on RXR-alpha signaling can be used for the studies focused on such therapeutic applications.
NCGC Assay Protocol Summary Using a beta-lactamase reporter-gene under control of Retinoid X receptor--alpha (RXR-alpha) response element, a cell-based assay [GeneBLAzer (RXR-alpha -UAS-bla assay developed by Invitrogen] was used to measure RXR-alpha ligands signaling. GeneBLAzer RXR-alpha -UAS-bla HEK293T cells were used with assay medium containing 2% charcoal-stripped FBS. The assay was performed in clear bottom black Greiner 1536-well plates. 9-cis-retinoic acid was used in the screen as the positive control. Library compounds were measured for their ability to stimulate the reporter gene activity. Compounds were screened in a titration series in 1536-well format. The fluorescence intensity (405 nm excitation, 460/530 nm emission) was measured using an EnVision plate reader. Data was normalized relative to 9-cis-retinoic acid control (500 nM, 100%), and DMSO only wells (basal, 0%). Concentration-response titration points for each compound were fitted to the Hill equation yielding concentrations of half-maximal stimulation (EC50) and maximal response (efficacy) values. qHTS protocol for RXR-alpha beta-lactamase assay in agonist mode [Step] [Parameter] [Value] [Description] 1. Reagent; 6 uL; 2500 cells/well 2. Incubation; 37 C for 4 hrs 3. Compounds; 23 nL; 0.59 nM to 92 uM 4. Controls (9-cis-retinoic acid); 23 nL, - One column with dose response, start 38 uM, 1:3 dilutions in duplicates - Final concentrations of 500 nM and 50 nM in two columns 5. Incubation; 37 C for 18 hrs 6. Detection reagent; 1 uL of CCF4-dye 7. Incubation; RT for 2 hrs 8. Detection; Fluorescence; Envision plate reader

Sequence of Retinoic acid receptor RXR-alpha (Homo sapiens) (P19793 whole entry, looked up): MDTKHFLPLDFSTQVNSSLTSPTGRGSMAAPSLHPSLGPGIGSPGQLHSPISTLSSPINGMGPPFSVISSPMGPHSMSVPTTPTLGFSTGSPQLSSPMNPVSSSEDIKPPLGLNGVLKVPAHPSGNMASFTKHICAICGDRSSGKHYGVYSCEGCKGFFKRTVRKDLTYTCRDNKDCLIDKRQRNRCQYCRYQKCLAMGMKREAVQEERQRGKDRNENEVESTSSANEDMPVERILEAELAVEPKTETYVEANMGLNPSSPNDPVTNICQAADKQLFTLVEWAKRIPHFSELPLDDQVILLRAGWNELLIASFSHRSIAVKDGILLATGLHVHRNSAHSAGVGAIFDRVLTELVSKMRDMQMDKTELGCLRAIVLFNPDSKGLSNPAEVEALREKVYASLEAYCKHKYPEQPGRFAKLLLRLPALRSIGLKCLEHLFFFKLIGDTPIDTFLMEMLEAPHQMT

| Compound | outcome |
| --- | --- |
| Nc1c(Br)cc([N+](=O)[O-])cc1[N+](=O)[O-] | inactive |
| OCCBr | inactive |
| ClCc1ccccc1 | inactive |
| C/C=C/CC#N | inactive |
| C=CC#N | inactive |
| O=[N+]([O-])c1cccc(CCl)c1 | inactive |
| c1ccc(N=NNc2ccccc2)cc1 | inactive |
| Cc1cc(Cl)ccc1O | inactive |
| O=C(Cl)OCc1ccccc1 | inactive |
| N#CCCC#N | inactive |
| CN=C=O | inactive |
| Cc1ccc(N=C=O)cc1N=C=O | inactive |
| c1ccc2c(c1)CCNC2 | inactive |
| CC(C#N)CCC#N (stereo not given) | inactive |
| N#CC(Cl)(Cl)Cl | inactive |
| Cl/C=C\Cl | inactive |
| Oc1cccc(Cl)c1Cl | inactive |
| CN(C)C(=O)Nc1ccc(Cl)cc1 | inactive |
| CC(=O)[O-].CC(=O)[O-].CC(=O)[O-].[Cr+3] | inactive |
| CCOC(=O)CBr | inactive |

| Compound | outcome |
| --- | --- |
| Cc1cc(-c2ccc(N)c(C)c2)ccc1N | inactive |
| N#CCBr | inactive |
| Clc1ccc(C(Cl)(Cl)Cl)cc1Cl | inactive |
| O=[N+]([O-])c1cccc(O)c1 | inactive |
| Cc1cc(-c2cc(C)c(N)c(C)c2)cc(C)c1N | inactive |
| Cc1ccc(OP(=O)(Oc2ccc(C)cc2)Oc2ccc(C)cc2)cc1 | inactive |
| Nc1ncc([N+](=O)[O-])s1 | inactive |
| CC(C)(OOC(C)(C)c1ccccc1)c1ccccc1 | inactive |
| CCC(Cl)[N+](=O)[O-] (stereo not given) | inactive |
| CC(C)[N+](=O)[O-] | inactive |
| O=C(O)C(Br)Br | inactive |
| CCC[N+](=O)[O-] | inactive |
| NC1CCC(CC2CCC(N)CC2)CC1 (stereo not given) | inactive |
| O=[N+]([O-])c1ccccc1-c1ccccc1 | inactive |
| CCCCOCC1CO1 (stereo not given) | inactive |
| O=[N+]([O-])c1c(Cl)c(Cl)c(Cl)c(Cl)c1Cl | inactive |
| O=[N+]([O-])c1cccc2c([N+](=O)[O-])cccc12 | inactive |
| O=C(O)C(Cl)Br (stereo not given) | inactive |
| ClCc1ccccn1 | inactive |
| CCNCC | inactive |
